# Assay results: PMC5540273 (PLoS ONE, 2017)
# Test system: T1, YES
# T1 construct: gene YES1
# Conditions: concentration: 1 μM, replicates: in singlicate; n = 1
# 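Also: KINOMEscan kinase panel screen.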
row,Compound,%Inh
1,CC(C)(C)c1ccc2nccc(Nc3cccc(O)c3)c2c1 [GW856795],5%
2,COc1cc(Nc2nccc(-c3c(-c4cccc(NC(=O)c5c(F)cccc5F)c4)nn4ccccc34)n2)cc(OC)c1OC [GSK323521],8%
3,O=c1[nH]cc(-c2ccc(N3CCOCC3)cc2)c2sc(-c3cn[nH]c3)cc12 [GSK2276055],0%
4,COc1cccc(-c2ccc3c(NC(=O)C4CC4)n[nH]c3n2)c1 [SB-710903],13%
5,Nc1ncc(-c2cccnc2)c2scc(-c3ccc4c(c3)CCN4C(=O)Cc3ccccc3)c12 [GSK683281],28%

# Test system: T2, YSK1
# T2 construct: gene STK25
# Conditions: concentration: 1 μM, replicates: in singlicate; n = 1
row,Compound,%Inh
1,O=C(Nc1cccc(-c2nn3ccccc3c2-c2ccnc(Nc3cccc(F)c3)n2)c1)c1c(F)ccc(F)c1Cl [GSK357952],0%
2,c1ccc(-c2cnc3nccnn23)cc1 [AH20685],0%
3,CN(c1ccc(NC(=O)Nc2cc(C(F)(F)F)ccc2F)cc1)c1ccnc(Nc2ccc(S(N)(=O)=O)cc2)n1 [GW809893],100%
4,O=C(Nc1n[nH]c2cc(-c3ccoc3)ccc12)C1CC1 [SB-738481],0%
5,C[C@@H]1CC[C@@H](C(=O)Nc2ccccc2)CN1c1cc(-c2ccc3c(N)n[nH]c3c2)nc(N)n1 [GSK2286062],21%
6,O=C(Nc1cccc(-c2nn3ncccc3c2-c2ccnc(Nc3ccccc3)n2)c1)c1c(F)cccc1F [GSK198271],20%
7,COc1cccc(NC(=O)NC2CCN(c3ccnc(Nc4cc(OC)c(OC)c(OC)c4)n3)C2)c1 (stereo not drawn) [GSK1379763],6%
8,CN1CCN(CCCNc2nccc(-c3c(-c4ccc(F)cc4)nn4cc(C(F)(F)F)ccc34)n2)CC1 [GW621581],0%
9,Nc1n[nH]c2cnc(-c3ccccc3)cc12 [SB-642124],1%
10,Cc1occc1-c1ncc(OC[C@@H](N)Cc2c[nH]c3ccccc23)cc1-c1ccc2[nH]nc(C)c2c1.O=C(O)C(F)(F)F [GSK682037],17%
11,Cl.NC(=O)c1cccc(Nc2nccc(Nc3ccc(Oc4c(Cl)cccc4Cl)c(Cl)c3)n2)c1 [GW659009],0%
12,CCCCc1nn2ncccc2c1-c1ccnc(Nc2ccc(N3CCN(C)CC3)cc2)n1 [GW684941],0%
13,CCc1ccc(-c2ccc3c(c2)-c2c(cnn2C)S(=O)(=O)N3C)cc1,7%
14,c1ccc(-c2n[nH]cc2Nc2ccnc3ccccc23)nc1 [GW694077],12%
15,c1ccc(Oc2ccc(Nc3ccnc4cc(-c5ccc(CNCCN6CCOCC6)o5)ccc34)cc2)nc1 [GW567145],2%
16,Cn1cc(-c2[nH]c3cc(NC(=O)[C@H](N)C4CCCCC4)cc4c3c2C=NNC4=O)cn1,47%
17,FC(F)(F)c1ccc(/C=C/c2cncnc2Nc2ccc3[nH]c(Cc4ccccc4)nc3c2)cc1 [GW709199],0%
18,COc1cc2c(cc1OCCN1CCNCC1)ncc1c3ccc(C#N)cc3[nH]c21,1%
19,CC(=O)N1CCN(c2ccc(Nc3nccc(-c4sc(C(C)C)nc4-c4cccc(NS(=O)(=O)c5cccc(Cl)c5)c4)n3)cn2)CC1 [GSK1660437],0%

row,Compound,%Inh
1,Cc1ccc(F)c(C(=O)Nc2cccc(-c3nn4ccccc4c3-c3ccnc(Nc4cccc(F)c4)n3)c2)c1F [GSK361061],0%
2,Cc1cccc(NC(=O)Nc2ccc(Oc3ncnc4ccn(C)c34)cc2)c1,0%
3,COc1cc(Nc2nccc(N3CCC(NC(=O)Nc4cccc(C(C)=O)c4)C3)n2)cc(OC)c1OC (stereo not drawn) [GSK1379753],2%
4,C[C@@H](Oc1cc(-n2cnc3cc(-c4ccnc(NCCS(C)(=O)=O)c4)ccc32)sc1C(N)=O)c1ccccc1Cl [GSK907232],14%
5,COC(=O)Nc1nc2cc(Oc3ccc(NC(=O)Nc4cc(C(F)(F)F)ccc4F)cn3)ccc2[nH]1.Cl.Cl [GW681170],0%
6,Nc1ncnc2c1nc(-c1ccccc1)n2-c1ccccc1 [SKF-97293],4%
7,NCCCC(NC(=O)c1cc(Br)c(-c2ccnc3[nH]ccc23)s1)c1ccccc1.O=C(O)C(F)(F)F.O=C(O)C(F)(F)F (stereo not drawn) [GSK1287544],0%
8,CSc1cccc2c(-c3ccncn3)c(-c3ccc(F)cc3)nn12 [GW514786],0%
9,CC(C)c1nc(-c2cccc(NS(=O)(=O)c3c(F)cccc3F)c2F)c(-c2ccnc(Nc3ccc(N4CCOCC4)nc3)n2)s1 [GSK2008607],56%
10,Cc1cccc(Nc2nc(N[C@H]3CCNC3)ncc2C(N)=O)c1.Cl [GSK2197149],52%
11,Nc1ncc(-c2ccc3nccc(-c4ccncc4)c3c2)cc1S(=O)(=O)N1CCOCC1 [GSK1627798],0%
12,COc1ccc(CNC(=O)NC2CCN(c3ccnc(Nc4ccc(F)cc4)n3)CC2)cc1 [GSK1379788],0%
13,O=C(Nc1n[nH]c2nc(-c3ccc(O)cc3)ccc12)C1CC1 [SB-710363],0%
14,CC(C)(C)c1ccc2nccc(Nc3cccc(O)c3)c2c1 [GW856795],0%
15,COc1cc(Nc2nccc(-c3c(-c4cccc(NC(=O)c5c(F)cccc5F)c4)nn4ccccc34)n2)cc(OC)c1OC [GSK323521],3%
16,O=c1[nH]cc(-c2ccc(N3CCOCC3)cc2)c2sc(-c3cn[nH]c3)cc12 [GSK2276055],26%
17,COc1cccc(-c2ccc3c(NC(=O)C4CC4)n[nH]c3n2)c1 [SB-710903],0%
18,Nc1ncc(-c2cccnc2)c2scc(-c3ccc4c(c3)CCN4C(=O)Cc3ccccc3)c12 [GSK683281],27%
